Consider 30 compounds from PubChem BioAssay (Tox21).

Results filed as inconclusive are left out. Active and inactive are the calls of the source. Calls follow the shape of the dose curve; as a rule, active = well fitted cell-killing curve with a large enough effect in the repeat runs; inconclusive = weak or mixed curves, or effect the other way; inactive = flat fitted curve, though single readings scatter.
Also: top concentration of the series differs between compounds; nearly all actives have a fitted effect of over 50% in size.

A short description of one test: qHTS RealTime-Glo MT Cell Viability Assay in HEK293 cells - 24 hour (AID 1224886). To be noted: RealTime-Glo luminescence; series mostly up to 76.8 µM. Summed up: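 HEK293 cells seeded with NanoLuc/prosubstrate reagent, rested 5 h at 37 C, then dosed and kept at 37 C up to 40 h. Nonlytic real-time luminescence from viable cells read at 0, 8, 16, 24, 32 and 40 h.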
In general terms: qHTS replaces the single test concentration by a dilution series.
Turning to `CN(C)CCC#N`, the outcome was inactive.

Turning to `CCCOC(=O)c1ccccc1C(=O)OCCC`, the compound was classed as inactive.

As for `CNC(=O)Oc1cccc2ccccc12`, the result was inactive.

On to `O=C(O)C1C(C(=O)O)C2(Cl)C(Cl)=C(Cl)C1(Cl)C2(Cl)Cl` (stereo not given), for which the outcome was inactive.

Turning to `c1ccc2c(c1)CCCC2`, the compound was classed as inactive.

In the case of `O=[N+]([O-])c1ccc(Cl)cc1`, the call was inactive.

`CC(C)(C)C(=O)CCl`: the result was inactive.

Turning to `Nc1nc(N)nc(NC2CC2)n1`, the call was inactive.

Consider `CN(C)C(=O)C(c1ccccc1)c1ccccc1`, for which the compound was called inactive.

On to `C/C=C/c1ccc2c(c1)OCO2`, for which the result was inactive.

Consider `COP(=S)(OC)SCN1C(=O)c2ccccc2C1=O`, for which the call was inactive.

Regarding `CC[N+](=O)[O-]`, the result was inactive.

As for `Sc1ccccc1`, the call was inactive.

In the case of `CCSC(=O)N1CCCCCC1`, the call was inactive.

On to `Cl[C@H]1OCCO[C@@H]1Cl`, for which the compound was classed as inactive.

On to `C=CC(=O)OCC(CC)CCCC` (stereo not given), for which the compound was called inactive.

Turning to `O=[N+]([O-])c1cc([As](=O)(O)O)ccc1O`, the outcome was inactive.

With `CCOc1ccc(N)cc1`, the compound was classed as inactive.

For `Nc1ccc(N)cc1`, the compound was called inactive.

Consider `CCNc1nc(Cl)nc(NC(C)C)n1`, for which the result was inactive.

Regarding `C=CC#N`, the result was inactive.

Regarding `C=C(C)C(=O)OCC(CC)CCCC` (stereo not given), the compound was classed as inactive.

In the case of `Cc1cc(Cl)ccc1OC(C)C(=O)O` (stereo not given), the compound was called inactive.

Turning to `CCCCC(CC)C(=O)Cl` (stereo not given), the result was inactive.

`COc1cc(-c2ccc(N)c(OC)c2)ccc1N`: the result was inactive.

Turning to `O=P1(NCCCl)OCCCN1CCCl` (stereo not given), the result was inactive.

Regarding `O=C(O)C(Br)Br`, the compound was called inactive.

In the case of `Cc1cccc(C)c1NC(=O)CN1CCCC1=O`, the outcome was inactive.

For `[N-]=[N+]=CC(=O)OC[C@H](N)C(=O)O`, the result was inactive.

As for `OCc1ccco1`, the outcome was inactive.

Another test in a line: qHTS RealTime-Glo MT Cell Viability Assay in HEK293 cells - 8 hour (AID 1224887). As to conditions: RealTime-Glo luminescence; series mostly up to 76.8 µM. Summed up:
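Luminescence readout at each listed time point; HEK293, 600 cells/well, RealTime-Glo MT reagent added with cells; compounds pinned (23 nL in DMSO) after 5 h at 37 C; continuous culture at 37 C.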
For `CN(C)CCC#N`, the compound was classed as inactive.

Consider `CCCOC(=O)c1ccccc1C(=O)OCCC`, for which the compound was classed as inactive.

On to `CNC(=O)Oc1cccc2ccccc12`, for which the result was inactive.

On to `O=C(O)C1C(C(=O)O)C2(Cl)C(Cl)=C(Cl)C1(Cl)C2(Cl)Cl` (stereo not given), for which the compound was called inactive.

For the compound `c1ccc2c(c1)CCCC2`, the compound was called inactive.

As to `O=[N+]([O-])c1ccc(Cl)cc1`, the compound was called inactive.

In the case of `CC(C)(C)C(=O)CCl`, the outcome was inactive.

Regarding `Nc1nc(N)nc(NC2CC2)n1`, the compound was called inactive.

For `CN(C)C(=O)C(c1ccccc1)c1ccccc1`, the call was inactive.

Consider `C/C=C/c1ccc2c(c1)OCO2`, for which the call was inactive.

Regarding `COP(=S)(OC)SCN1C(=O)c2ccccc2C1=O`, the outcome was inactive.

Regarding `CC[N+](=O)[O-]`, the outcome was inactive.

As for `Sc1ccccc1`, the call was inactive.

For the compound `CCSC(=O)N1CCCCCC1`, the call was inactive.

On to `Cl[C@H]1OCCO[C@@H]1Cl`, for which the result was inactive.

Turning to `C=CC(=O)OCC(CC)CCCC` (stereo not given), the result was inactive.

For `O=[N+]([O-])c1cc([As](=O)(O)O)ccc1O`, the call was inactive.

As to `CCOc1ccc(N)cc1`, the compound was called inactive.

As for `Nc1ccc(N)cc1`, the outcome was inactive.

In the case of `CCNc1nc(Cl)nc(NC(C)C)n1`, the result was inactive.

In the case of `C=CC#N`, the result was inactive.

Take `C=C(C)C(=O)OCC(CC)CCCC` (stereo not given): the outcome was inactive.

Regarding `Cc1cc(Cl)ccc1OC(C)C(=O)O` (stereo not given), the compound was called inactive.

On to `CCCCC(CC)C(=O)Cl` (stereo not given), for which the compound was classed as inactive.

With `COc1cc(-c2ccc(N)c(OC)c2)ccc1N`, the outcome was inactive.

`O=P1(NCCCl)OCCCN1CCCl` (stereo not given): the compound was classed as inactive.

Turning to `O=C(O)C(Br)Br`, the compound was classed as inactive.

For `Cc1cccc(C)c1NC(=O)CN1CCCC1=O`, the call was inactive.

Regarding `[N-]=[N+]=CC(=O)OC[C@H](N)C(=O)O`, the call was inactive.

As for `OCc1ccco1`, the result was inactive.
